Laboratory results: PubChem BioAssay AID1159580 (chemical genetic matrix, 2015)
The whole screen tested about 5,500 compounds, of which about 2,000 (36%) were called active. Roughly 18% stayed inconclusive and do not appear here. Cut-off read from the data, not from the text of the source: active = normalized growth mostly below about 0.91 (no sharp cut-off); inconclusive = no clear call, values can overlap the other calls; inactive = mostly above about 0.92. Some of the results follow.

Assay: chemical genetic growth profiling, strain panel (AID 1159580);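 note: tested at 20 µM; growth read once vehicle control cultures reached saturation at 30 °C; 1 = growth at the plate median or of vehicle wells; lower values mean less growth of the strain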
Details: S. cerevisiae deletion strains, growth OD
[1] = locus YAR019C, strain CDC15, active compounds read low
[2] = locus YBL105C, strain PKC1, active compounds read low
[3] = locus YBR135W, strain CKS1, active compounds read low
[4] = locus YBR136W, strain MEC1, active compounds read low
[5] = locus YBR160W, strain CDC28, active compounds read low
[6] = locus YDL017W, strain CDC7, active compounds read low
[7] = locus YDL028C, strain MPS1, active compounds read low
[8] = locus YDL101C, strain DUN1, active compounds read low
[9] = locus YDL108W, strain KIN28, active compounds read low
[10] = locus YDL132W, strain cdc53, active compounds read low
[11] = locus YDL214C, strain PRR2, active compounds read low
[12] = locus YDR052C, strain DBF4, active compounds read low
[13] = locus YDR054C, strain cdc34, active compounds read low
[14] = locus YDR226W, strain ADK1, active compounds read low
[15] = locus YDR477W, strain SNF1, active compounds read low
[16] = locus YER123W, strain YCK3, active compounds read low
[17] = locus YER133W, strain GLC7, active compounds read low
[18] = locus YFL009W, strain cdc4, active compounds read low
[19] = locus YFL029C, strain CAK1, active compounds read low
[20] = locus YFR003C, strain YPI1, active compounds read low
[21] = locus YFR019W, strain FAB1, active compounds read low
[22] = locus YFR028C, strain CDC14, active compounds read low
[23] = locus YGR040W, strain KSS1, active compounds read low
[24] = locus YGR052W, strain FMP48, active compounds read low
[25] = locus YGR092W, strain DBF2, active compounds read low
[26] = locus YHR030C, strain SLT2, active compounds read low
[27] = locus YHR079C, strain IRE1, active compounds read low
[28] = locus YHR082C, strain KSP1, active compounds read low
[29] = locus YHR205W, strain SCH9, active compounds read low
[30] = locus YIL147C, strain SLN1, active compounds read low
[31] = locus YJL095W, strain BCK1, active compounds read low
[32] = locus YJL128C, strain PBS2, active compounds read low
[33] = locus YJL157C, strain FAR1, active compounds read low
[34] = locus YJR016C, strain ILV3, active compounds read low
[35] = locus YJR066W, strain TOR1 (second series), active compounds read low
[36] = locus YJR066W, strain TOR1, active compounds read low
[37] = locus YKL048C, strain ELM1, active compounds read low
[38] = locus YKL067W, strain YNK1, active compounds read low
[39] = locus YKL101W, strain HSL1, active compounds read low
[40] = locus YKL193C, strain SDS22, active compounds read low
[41] = locus YKL203C, strain TOR2, active compounds read low
[42] = locus YLR113W, strain HOG1, active compounds read low
[43] = locus YLR133W, strain CKI1, active compounds read low
[44] = locus YLR403W, strain SFP1, active compounds read low
[45] = locus YML070W, strain DAK1, active compounds read low
[46] = locus YMR001C, strain CDC5, active compounds read low
[47] = locus YMR205C, strain PFK2 (second series), active compounds read low
[48] = locus YMR277W, strain FCP1, active compounds read low
[49] = locus YNL006W, strain LST8, active compounds read low
[50] = locus YNL020C, strain ARK1, active compounds read low
[51] = locus YNL161W, strain CBK1, active compounds read low
[52] = locus YNL183C, strain NPR1, active compounds read low
[53] = locus YNL207W, strain RIO2, active compounds read low
[54] = locus YNL222W, strain SSU72, active compounds read low
[55] = locus YNL307C, strain MCK1 (second series), active compounds read low
[56] = locus YOL078W, strain AVO1, active compounds read low
[57] = locus YOL136C, strain PFK27, active compounds read low
[58] = locus YOR061W, strain CKA2, active compounds read low
[59] = locus YOR119C, strain RIO1, active compounds read low
[60] = locus YOR231W, strain MKK1, active compounds read low
[61] = locus YOR329C, strain SCD5, active compounds read low
[62] = locus YPL031C, strain PHO85, active compounds read low
[63] = locus YPL153C, strain RAD53, active compounds read low
[64] = locus YPL204W, strain HRR25, active compounds read low
[65] = locus YPL209C, strain IPL1, active compounds read low
[66] = locus YPL256C, strain CLN2, active compounds read low
[67] = locus YPR025C, strain CCL1, active compounds read low
[68] = locus YPR106W, strain ISR1, active compounds read low
[69] = locus YPR111W, strain DBF20, active compounds read low
[70] = strain NNK1, active compounds read low
[71] = strain TSCII, active compounds read low

Measured: normalized growth

O=C(CSCc1csc2ccccc12)Nc1ccc(F)c(Cl)c1
inactive: [1] 0.978 | [2] 0.977 | [3] 0.973 | [4] 0.981 | [5] 0.974 | [6] 0.98 | [7] 0.982 | [8] 0.999 | [9] 0.973 | [10] 0.982 | [11] 0.885 | [12] 0.99 | [13] 0.97 | [14] 0.986 | [15] 0.909 | [16] 0.884 | [17] 0.921 | [18] 0.978 | [19] 0.975 | [20] 0.978 | [21] 0.93 | [22] 0.975 | [23] 0.917 | [24] 0.925 | [25] 0.878 | [27] 0.858 | [28] 0.896 | [29] 0.845 | [30] 0.984 | [31] 0.877 | [32] 0.946 | [33] 0.875 | [34] 0.972 | [35] 0.893 | [36] 0.889 | [37] 0.952 | [38] 0.897 | [39] 0.89 | [40] 0.977 | [41] 0.96 | [43] 0.899 | [44] 0.889 | [45] 0.849 | [46] 0.977 | [47] 0.904 | [48] 0.978 | [49] 0.978 | [50] 0.887 | [51] 0.977 | [52] 0.879 | [53] 0.974 | [54] 0.966 | [55] 0.877 | [56] 0.979 | [57] 0.843 | [58] 0.895 | [59] 0.965 | [60] 0.814 | [61] 0.982 | [62] 0.906 | [63] 0.897 | [64] 0.907 | [65] 0.973 | [67] 0.975 | [68] 0.961 | [69] 0.952 | [70] 0.956 | [71] 0.977
active: [26] 0.821 | [42] 0.68 | [66] 0.754

O=C(Nc1ccc(Cl)cc1)SCc1c(Cl)cccc1Cl
inactive: [1] 0.985 | [2] 0.976 | [3] 0.984 | [4] 0.967 | [5] 0.988 | [6] 0.976 | [7] 0.987 | [8] 0.974 | [9] 0.959 | [10] 0.999 | [11] 0.786 | [12] 0.974 | [13] 0.953 | [14] 0.969 | [15] 0.83 | [16] 0.659 | [17] 0.834 | [18] 1 | [19] 0.975 | [20] 0.972 | [22] 0.988 | [23] 0.808 | [24] 0.765 | [25] 0.763 | [27] 0.748 | [28] 0.787 | [29] 0.919 | [30] 0.973 | [31] 0.745 | [32] 0.92 | [33] 0.76 | [34] 0.995 | [35] 0.746 | [36] 0.788 | [37] 0.891 | [38] 0.8 | [39] 0.83 | [40] 0.973 | [41] 0.891 | [43] 0.816 | [44] 0.897 | [45] 0.783 | [46] 0.971 | [47] 0.836 | [48] 0.975 | [49] 0.989 | [50] 0.771 | [51] 0.974 | [52] 0.821 | [53] 0.955 | [54] 0.979 | [55] 0.721 | [56] 0.977 | [57] 0.761 | [58] 0.756 | [59] 0.905 | [60] 0.831 | [61] 0.979 | [62] 0.778 | [63] 0.798 | [64] 0.813 | [65] 0.972 | [67] 0.988 | [68] 0.963 | [69] 0.961 | [70] 0.954 | [71] 0.978
active: [21] 0.747 | [26] 0.793 | [42] 0.728 | [66] 0.811
